Laboratory results as given in PubChem BioAssay (NCI).
About 79,000 compounds went through this panel and 15% of them were active in at least one assay; those are over-represented in the sample as a whole. Calls of active or inactive are those of the source. No stated cut-off is given here; in the data, active means growth inhibition above about 70%; inactive means the rest.

How the values were obtained:
[1] = NCI Yeast Anticancer Drug Screen. Data for the rad50 strain (AID 155);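 further: 0% = growth of vehicle-only cultures of the same strain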; conditions: S. cerevisiae rad50 strain growth inhibition; at 50.0 µM; hits give high values
How it was run: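 Growth of the mutant yeast was measured after compound exposure and referenced to vehicle-treated cultures.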

[2] = NCI Yeast Anticancer Drug Screen. Data for the mec2-1 strain (AID 157); conditions: S. cerevisiae mec2-1 strain, at 50.0 µM, hits give high values
How it was run: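 Growth inhibition is read against vehicle-treated controls after compound exposure of the mec2-1 yeast strain, which is defective in DNA damage repair or cell cycle control.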

[3] = NCI Yeast Anticancer Drug Screen. Data for the sgs1 mgt1 strain (AID 161);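 further: 0% = growth of cultures given vehicle only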; conditions: S. cerevisiae sgs1 mgt1 strain, at 50.0 µM, hits give high values
How it was run: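 Yeast cells carrying a defined DNA-repair defect were exposed to test compounds. Growth inhibition was measured relative to vehicle-treated controls.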

[4] = NCI Yeast Anticancer Drug Screen. Data for the cln2 rad14 strain (AID 165);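 further: 0% = growth equal to vehicle treated cultures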; conditions: S. cerevisiae cln2 rad14 strain, at 50.0 µM, hits give high values
How it was run: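 Growth inhibition, relative to vehicle-treated controls, is the read-out. The test organism is a yeast strain with defined genetic alterations, cln2 rad14.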

[5] = NCI Yeast Anticancer Drug Screen. Data for the bub3 strain (AID 167); conditions: S. cerevisiae bub3 mutant strain, at 50.0 µM, hits give high values
How it was run: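 Whole-cell yeast assay. The mutant strain was incubated with compounds, and growth inhibition was determined by comparison with vehicle-treated cells.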

[6] = NCI Yeast Anticancer Drug Screen. Data for the mlh1 rad18 strain (AID 175); conditions: S. cerevisiae mlh1 rad18 strain growth inhibition; at 50.0 µM; hits give high values
How it was run: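 Cells of a genetically altered yeast strain, deficient in DNA damage repair, were treated with compound. Their growth was then compared with that of vehicle-treated cultures to give inhibition.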

Measured: growth inhibition

CCC(c1cccc(OC)c1)C(C(=O)O)c1ccc(OC)cc1 (stereo unspecified)
inactive: [1] 5% | [2] 17.5% | [3] 12.6% | [4] 7.15% | [5] 7.35% | [6] 27.2%

Cc1ccc(-n2ncc3c(N)ncnc32)cc1
inactive: [1] 10.2% | [2] 12.4% | [3] 2.6% | [4] -19% | [5] -7.8% | [6] -14.2%

N=C(N)n1ncc2c1CCC/C2=N/N=C(N)N
inactive: [1] 17.5% | [2] 17.1% | [3] 13.5% | [4] 64.3% | [5] 29.9% | [6] 3.9%

O=C1NC(=S)N/C1=C\c1ccco1
inactive: [1] 21.9% | [2] 10.2% | [3] 0.5% | [4] 15.2% | [5] 26.5% | [6] 32%

CN(C)C1=CC(=S)NC2CCCCC12 (stereo unspecified)
inactive: [1] 4.1% | [2] -4.7% | [3] 10.6% | [4] 2.05% | [5] -10.1% | [6] 22.1%

O=c1c(SCc2ccc(Br)cc2)c(SCc2ccc(Br)cc2)cnn1-c1ccccc1
inactive: [1] 22.3% | [2] 4.65% | [3] 13.8% | [4] 34% | [5] 13.4% | [6] 14.8%

Nc1cc(=O)n(C2CC(O)C(CO)O2)cn1 (stereo unspecified)
inactive: [1] 7.25% | [2] 2.05% | [3] 11.5% | [4] 1.95% | [5] -13.3% | [6] 5.6%

Cc1ccc(C)[nH]1
inactive: [1] -2.85% | [2] 7.35% | [3] -8.45% | [4] 53.2% | [5] -4.4% | [6] 18.1%

CCC(C(=O)O)C(=O)O
inactive: [1] -16.9% | [2] -38.4% | [3] -23.7% | [4] 14.3% | [5] -7.75% | [6] 10.3%

COc1ccc(NC(=O)CC(=O)N2N=C(N(c3ccccc3)c3ccccc3)CC2c2ccccc2)cc1 (stereo unspecified)
inactive: [1] 4.75% | [2] 2.05% | [3] 12.2% | [4] 26.3% | [5] 17.6% | [6] -29.8%

O=C(O)[C@H](CSSC[C@@H](C(=O)O)N1C(=O)c2ccccc2C1=O)N1C(=O)c2ccccc2C1=O
inactive: [1] 20.3% | [2] -6.4% | [3] -4.85% | [4] 31.4% | [5] 2.8% | [6] -4.4%

CC(=O)C1C(=O)C(=O)N(c2ccc(F)cc2)C1=O (stereo unspecified)
inactive: [1] -17.4% | [2] -15.5% | [3] -5.4% | [4] -6.95% | [5] -25.9% | [6] -27.3%

CSC1C(=O)Nc2ccc([N+](=O)[O-])cc21 (stereo unspecified)
inactive: [1] -11.6% | [2] -12.7% | [3] 0.45% | [4] -19.3% | [5] -39.7% | [6] -0.8%

CCC(C(=O)O)c1cccc2c(C)ccc(C)c12 (stereo unspecified)
inactive: [1] 8.25% | [2] 3.55% | [3] 21.4% | [4] 23.2% | [5] 7.7% | [6] 8.15%

CN1CCCCC1C(O)CO (stereo unspecified)
inactive: [1] 11.4% | [2] -5.7% | [3] -8.05% | [4] -47.4% | [5] -3.2% | [6] -27.1%

Cc1sc2nc3n(c(=O)c2c1C)N=C(c1ccccc1)CS3
inactive: [1] -29.4% | [2] -11.8% | [3] -33.3% | [4] 11.1% | [5] -31.4% | [6] -17.2%

O=C(NC/C(Cl)=C/Cl)Nc1cccc2c1CCCC2
inactive: [1] -5.5% | [2] -13.2% | [3] 19.8% | [4] -10.8% | [5] 22% | [6] 3.6%

Cc1ccc2cccnc2c1
inactive: [1] 21.9% | [2] -4.6% | [3] -0.95% | [4] 11.2% | [5] 2.85% | [6] 5%

CC(C)=CCC/C(C)=C/c1cc(C(=O)O)c2c(ccc3ccccc32)n1
inactive: [1] 9.6% | [2] 10.5% | [3] 6.7% | [4] 11.3% | [5] 25.1% | [6] 14.3%

NC(=O)c1cn(Cc2ccccc2)c(=O)n1Cc1ccccc1
inactive: [1] 9.75% | [2] 18.2% | [3] -3.2% | [4] 9.45% | [5] 23.8% | [6] 11.7%

CCCOc1cncc(C)n1
inactive: [1] 8% | [2] 19.1% | [3] -3.75% | [4] -3.85% | [5] 13.6% | [6] 9.95%

Cc1ccc2occ(-c3nnc(NC(=O)c4ccccc4)s3)c(=O)c2c1
inactive: [1] -36.2% | [2] -9.75% | [3] -11.7% | [4] -26.6% | [5] -7.35% | [6] -23.2%

CSc1cc(/C=C/c2ccccc2)ccc1[N+](=O)[O-]
inactive: [1] 1.65% | [2] 0.95% | [3] 4.95% | [4] 15% | [5] 14.3% | [6] 4.45%

O=C1C=C(Nc2ccc3ccccc3c2[N+](=O)[O-])c2ccccc2C1=O
inactive: [1] 27.2% | [2] 17.4% | [3] 8.05% | [4] -16.4% | [5] 23.2% | [6] 7.1%

Clc1ccc(/C=N/c2ccccn2)cc1
inactive: [1] -37.2% | [2] -51.4% | [3] -22.8% | [4] 19.9% | [5] -54.1% | [6] -31.1%

COc1ccc(C2C(C(=O)NCc3ccccc3)=C(C)NC(C)=C2C(=O)NCc2ccccc2)cc1OC
inactive: [1] -1.8% | [2] -4.5% | [3] -23.6% | [4] 8.4% | [5] 3.35% | [6] 16.9%

O=C(O)C(CO)c1ccccc1 (stereo unspecified)
inactive: [1] 0.15% | [2] -1.3% | [3] -4.55% | [4] -4.65% | [5] 10.6% | [6] -2.75%

CC(C)(C)N1CC(C(O)c2ccccc2)C1c1ccccc1 (stereo unspecified)
inactive: [1] -8.05% | [2] 0.25% | [3] -17.2% | [4] -13.6% | [5] -11.4% | [6] -2.5%

COC(=O)c1cc(Cl)c(C(=O)OC)cc1Cl
inactive: [1] 4.1% | [2] 3% | [3] 3.85% | [4] 0.6% | [5] 7.4% | [6] 8.6%

Nc1ccc(Sc2nnc(N)s2)cc1
inactive: [1] -26% | [2] -16.6% | [3] -53.1% | [4] 6.8% | [5] -31.4% | [6] -47.5%

CCCCCCCC/C=C\CCCCCCCC(=O)N(CCOC(=O)CCC(=O)OCCN(C(=O)CCCCCCC/C=C\CCCCCCCC)C1CCCCC1)C1CCCCC1
inactive: [1] -5.15% | [2] -9.25% | [3] -17.4% | [4] -3.2% | [5] -4.25% | [6] 16.8%

CC(C)(C)NC(=O)Oc1ccc(-c2ccccc2)cc1
inactive: [1] 4.75% | [2] 26.6% | [3] 33% | [4] -4.45% | [5] 18.2% | [6] 32.9%

NCCCN(CCO)CCO
inactive: [1] -42.5% | [2] -3.1% | [3] -27.9% | [4] -31.9% | [5] -28.5% | [6] -20.4%

CN(C)c1ccc(/C=C(\C#N)C(=O)c2ccccc2)cc1
inactive: [1] -9.8% | [2] 8.25% | [3] 8.9% | [4] -7.15% | [5] 6.85% | [6] 22.9%

CCc1ccc(N=Nc2ccc(Br)cc2)cc1
inactive: [1] 8.85% | [2] -18% | [3] -4.95% | [4] 6.85% | [5] 2.85% | [6] -10.3%

CCOC(=O)C(C(=O)OCC)=C1c2ccccc2Oc2ccccc21
inactive: [1] 39.1% | [2] 8% | [3] 14.7% | [4] -17.6% | [5] 33.5% | [6] 46%

CCOC(=O)C(C(=O)OC(c1ccccc1)c1ccccc1)(C(c1ccccc1)c1ccccc1)C(c1ccccc1)c1ccccc1
inactive: [1] 0.45% | [2] 18% | [3] 1.65% | [4] -9.25% | [5] -1.4% | [6] -10.8%

O=C(CBr)c1ccc(S(=O)(=O)c2ccccc2)cc1
inactive: [1] 67.3% | [4] 27.9%
active: [2] 92.7% | [3] 85% | [5] 72.2% | [6] 78.3%

COC(=O)C1CCCC2(C1)OCCO2 (stereo unspecified)
inactive: [1] 15.2% | [2] 5% | [3] -23.1% | [4] -10.2% | [5] -32.7% | [6] -2.75%

CC(O)CN1CCOCC1 (stereo unspecified)
inactive: [1] 9.55% | [2] 2.2% | [3] -0.1% | [4] 15.2% | [5] -9.85% | [6] 3.55%

CCOC(=O)C1CC(C)c2[nH]c3ccccc3c21 (stereo unspecified)
inactive: [1] 2.2% | [2] 6.9% | [3] -5.15% | [4] -25% | [5] -12% | [6] -13%
